Screening results from PubChem.
E coli growth-1: E. coli growth inhibition, primary screen, OD600; Escherichia coli growth, 23 h; stronger effect = lower value; OD600 absorbance (no concentration beside the values); actives 0.21% (n = 330,000); AID 1053175, 2014;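 active = OD600 absorbance below the run mean of sample wells minus 3.6 SD, in any replicate, cut at about 0.56 in these data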
Tat export inh: E. coli Tat export inhibitors, primary screen, MC4100, TorA-mCherry reporter, fluorescence, single point; AID 488895, 2010; actives 0.036% (n = 340,000); inhibition, % at 10 µM;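 active = mean replicate inhibition at least 50% and at least half of replicates individually reaching 50%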;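 note: exported cargo escapes ClpAP degradation while cytoplasmic cargo is degraded and loses fluorescence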
E coli growth-2: E. coli V3065 growth inhibition, primary screen, counter-screen for AddAB inhibitor project, absorbance, OD600. 18 h. inhibition, % at 11.9 µM. actives 0.27% (n = 330,000);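 active = inhibition above the campaign's mean inhibition across all tested compounds plus 3 SD, cut at about 9.9% in these data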;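 note: uninfected addAB+ strain grown without phage in ampicillin broth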
AddAB inh: growth inhibition of E. coli expressing H. pylori AddAB, primary screen, AddAB inhibitor project, absorbance; inhibition, % at 11.9 µM; actives 0.29% (n = 330,000); AID 435030, 2010; in the data active = inhibition above about 12%
phage Ecoli inh: growth loss of phage-infected E. coli, primary screen, RecBCD inhibitor project, absorbance, with phage, HTS | actives 0.26% (n = 360,000) | AID 651602, 2012 | inhibition, % at 11.9 µM; in the data active = inhibition above about 11%
Of the large screens only hits and unclear results are named; the others gave an inactive call. Rows were chosen to be rich in hits. Some 0.5% of all compounds tested hit in one or more screens of this group.

CN1CCN(C2=Cc3cc(Cl)ccc3Sc3cc(F)ccc32)CC1	E coli growth-1 0.36
CCN1/C(=C/c2ccc3cc(C)cc(C)c3[n+]2CC)Sc2cc(C)ccc21	E coli growth-1 0.124 (no result: E coli growth-2, AddAB inh)
O=C(OC[C@H]1O[C@@H](OC(=O)c2cc(O)c(O)c(OC(=O)c3cc(O)c(O)c(O)c3)c2)[C@H](OC(=O)c2cc(O)c(O)c(OC(=O)c3cc(O)c(O)c(O)c3)c2)[C@@H](OC(=O)c2cc(O)c(O)c(OC(=O)c3cc(O)c(O)c(O)c3)c2)[C@@H]1OC(=O)c1cc(O)c(O)c(OC(=O)c2cc(O)c(O)c(O)c2)c1)c1cc(O)c(O)c(OC(=O)c2cc(O)c(O)c(O)c2)c1	E coli growth-2 30.2, AddAB inh 27.6 (no result: E coli growth-1, Tat export inh, phage Ecoli inh)
Cc1ccc2ccc3cccnc3c2n1	none (no result: E coli growth-1)
Cc1c(Cl)cccc1NC(=S)NCc1ccc(F)cc1	none
Cc1cc(C)nc(N=C(N)Nc2ccc(-c3ccccc3)cc2)n1	E coli growth-1 0.53 (no result: Tat export inh, E coli growth-2, AddAB inh, phage Ecoli inh)
Fc1ccc(CN2CCCN(Cc3nc(-c4ccc5c(c4)OCO5)no3)CC2)cc1	none
CC(=O)Nc1ccc(C(=O)CCl)cc1	E coli growth-1 0.41
S=C(NCc1ccccc1)NCc1cccc(CNC(=S)NCc2ccccc2)c1	E coli growth-2 10.3
O=C(Nc1ccccc1)Nc1cc(Cl)cc(Cl)c1	none (no result: E coli growth-1)
O=C(Nc1ccccc1)ON=C1CCCc2occc21	none (no result: Tat export inh, E coli growth-2, AddAB inh, phage Ecoli inh)
C=C1c2cccc(O)c2C(=O)C2C(=O)[C@]3(O)C(=O)C(C(N)=O)C(=O)C(N(C)C)C3C(O)C12 (stereo partly drawn)	E coli growth-1 0.067 (no result: Tat export inh, E coli growth-2, AddAB inh, phage Ecoli inh)
O=C(NNc1ccc(Cl)cc1)c1sccc1Cl	E coli growth-1 0.5
Cc1cnc(C=NNC(N)=S)c2cccc(N)c12	none (no result: E coli growth-1, E coli growth-2, AddAB inh)
O=C(NCc1ccccc1)C1CCN(S(=O)(=O)c2cccc3cccnc23)CC1	none
CC(C)C(CN1CCCC1CN1C(N)=NCC1Cc1ccccc1)N1CC(Cc2ccccc2)N(CCc2ccc(Cl)c(Cl)c2)C1=N (stereo not drawn)	E coli growth-1 0.046 (no result: Tat export inh, E coli growth-2, AddAB inh, phage Ecoli inh)
CCSc1nsc(NC(=O)Nc2ccccc2F)n1	none
O=C(Nc1cccc([N+](=O)[O-])c1)c1ccncc1	none
O=[N+]([O-])c1ccc(NC(=S)NCCc2ccc(F)cc2)cc1	E coli growth-1 0.461
COCc1cc(C=NNC(=O)Cc2ccc(Cl)cc2)ccc1OC	E coli growth-1 0.25 (no result: Tat export inh, E coli growth-2, AddAB inh, phage Ecoli inh)
Nc1ncncc1-c1ccc([N+](=O)[O-])cc1	E coli growth-1 0.362
CCCCC(=O)NC(c1ccc(OC)c(OC)c1)c1c(O)ccc2ccccc12 (stereo not drawn)	none (no result: phage Ecoli inh)
CCOC(=O)Cc1csc(NC(=O)C2CCCN(S(=O)(=O)c3cnc[nH]3)C2)n1 (stereo not drawn)	E coli growth-2 14, AddAB inh 24
Cc1nc2ccc(N)cc2c(=O)n1Cc1ccc(Cl)cc1	none
Cc1nnc(SCC2=C(C(=O)O)N3C(=O)C(NC(=O)Cn4nc(C(F)F)cc4C)C3SC2)s1 (stereo not drawn)	E coli growth-1 0.49
Cc1cc(C)nc(NN=Cc2cc3c(cc2[N+](=O)[O-])OCO3)n1	none (no result: Tat export inh, E coli growth-2, AddAB inh, phage Ecoli inh)
COc1cccc(-c2nnc(NC(=O)c3ccc(Cl)s3)o2)c1	E coli growth-1 0.474
CCC(C)C(N)C1=NC(C(=O)N[C@@H](CC(C)C)C(=O)N[C@H](CCC(=O)[O-])C(=O)N[C@H](C(=O)N[C@H]2CCCCNC(=O)[C@H](CC(N)=O)NC(=O)[C@@H](CC(=O)[O-])NC(=O)[C@H](Cc3cnc[nH]3)NC(=O)[C@@H](Cc3ccccc3)NC(=O)[C@H]([C@@H](C)CC)NC(=O)[C@@H](CCCN)NC2=O)[C@@H](C)CC)CS1.[Zn+2] (stereo partly drawn)	Tat export inh 54 (no result: E coli growth-1, E coli growth-2, AddAB inh, phage Ecoli inh)
Cc1nn(-c2ccccc2)c(N2CCCC2)c1/C=N/NC(=O)c1ccccc1O	none (no result: E coli growth-1)
N#CCC(Cc1ccccc1)N1CCC(NC(=O)OCc2ccccc2)CCC1=O (stereo not drawn)	none (no result: Tat export inh, E coli growth-2, AddAB inh, phage Ecoli inh)
Cc1ccc(Nc2c(-c3ccccn3)nc3cc(C)ccn23)cc1	E coli growth-1 0.396
CC(C)(C)C(=O)NC(=S)Nc1ccc(S(=O)(=O)Nc2nccs2)cc1	none
Cc1ccc(S(=O)(=O)Nc2cccnc2Oc2ccc(Cl)cc2)cc1	none
CC(C)CC1CN=C(Nc2ccccc2)N1CCC1CCCC1 (stereo not drawn)	none (no result: Tat export inh, E coli growth-2, AddAB inh, phage Ecoli inh)
Cc1nc(N)nc(N)c1Oc1ccc(Cl)cc1	E coli growth-1 0.52 (no result: E coli growth-2, AddAB inh)
COc1ccc(C2CC(=O)C=C(c3ccc(C)c(F)c3)C2)cc1 (stereo not drawn)	none (no result: Tat export inh, E coli growth-2, AddAB inh, phage Ecoli inh)
CC(=NNC(=O)c1ccc(F)cc1)c1cccc(NC(=O)c2cccc(F)c2)c1	none (no result: Tat export inh, E coli growth-2, AddAB inh, phage Ecoli inh)
Cc1cc(/C=C2\Sc3ccccc3N2C)cc(C)[n+]1CC1CCCO1 (stereo not drawn)	E coli growth-1 0.458 (no result: E coli growth-2, AddAB inh)
Clc1ccc2c(c1)c1ccccc1n2CN1CCOCC1	E coli growth-1 0.515
O=[N+]([O-])c1ccc(/C=C/C2=NN(c3ccccc3)C(c3ccco3)C2)o1 (stereo not drawn)	phage Ecoli inh 20 (no result: E coli growth-2, AddAB inh)
Nc1ccc2oc(-c3cccc(Br)c3)nc2c1	none (no result: phage Ecoli inh)
Nc1nc(Nc2ccccc2)nc2ccccc12	E coli growth-1 0.53
Cc1ccc(-n2[nH]c(C)c(C=Nc3ccc(S(=O)(=O)Nc4nccs4)cc3)c2=O)cc1	AddAB inh 13 (no result: Tat export inh, phage Ecoli inh)
O=C(NN=Cc1ccc(-c2cccc([N+](=O)[O-])c2)o1)[C@H]1C[C@@H]1c1ccccc1	none (no result: Tat export inh, E coli growth-2, AddAB inh, phage Ecoli inh)
Nc1c(Cl)ncnc1NN=Cc1ccccn1	E coli growth-1 0.444 (no result: Tat export inh, E coli growth-2, AddAB inh, phage Ecoli inh)
